PubChem BioAssay (EPA / NIEHS)
Inconclusive results are not listed. The source made the active and inactive calls. Rule for the calls: active = hit-call score of the fitted dose curve at least 0.9, where 1 is the maximum; inconclusive = response in the unintended direction; inactive = score below 0.9.

target: Hepatocyte nuclear factor 4-alpha (Homo sapiens) (UniProt P41235); assay: ATG_HNF4a_TRANS: Attagene TRANS-FACTORIAL HepG2 Assay for human Hepatocyte Nuclear Factor 4 alpha (HNF4a) (AID 2282982); conditions: HepG2 HNF4a transactivation reporter, mRNA readout
Sequence (P41235 whole entry, looked up, the tested form may be a part): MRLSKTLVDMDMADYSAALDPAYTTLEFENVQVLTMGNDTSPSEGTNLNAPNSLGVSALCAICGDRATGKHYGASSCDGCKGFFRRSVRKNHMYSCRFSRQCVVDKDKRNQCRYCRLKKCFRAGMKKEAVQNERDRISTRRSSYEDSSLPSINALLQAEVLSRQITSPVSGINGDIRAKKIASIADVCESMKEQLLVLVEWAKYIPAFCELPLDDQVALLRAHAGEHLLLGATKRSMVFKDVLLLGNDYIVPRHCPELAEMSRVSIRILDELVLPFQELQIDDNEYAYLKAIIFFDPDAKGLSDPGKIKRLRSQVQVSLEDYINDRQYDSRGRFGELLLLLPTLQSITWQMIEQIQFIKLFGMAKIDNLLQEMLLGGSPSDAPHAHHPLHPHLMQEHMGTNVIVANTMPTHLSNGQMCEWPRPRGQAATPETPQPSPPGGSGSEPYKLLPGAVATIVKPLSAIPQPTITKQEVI
In short: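 HepG2 cells transiently transfected with multiplexed GAL4-UAS reporter units responsive to chimeric NR-GAL4 proteins; compound exposure 24 h. Reporter mRNA quantified by RT-PCR, 6-FAM labelling, HpaI digestion and capillary electrophoresis; gain of signal versus DMSO baseline.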

Compound | outcome
O=C1CCCC(=O)O1 | inactive
O=C1C(N(CO)C(=O)NCO)N(CO)C(=O)N1CO (stereo unspecified) | inactive
O=C(O)C(c1ccc(Cl)cc1)c1ccc(Cl)cc1 | inactive
O=S1(=O)OC(c2ccc(O)cc2)(c2ccc(O)cc2)c2ccccc21 | inactive
S=C(NC1CCCCC1)NC1CCCCC1 | inactive
O=c1c2ccccc2nnn1CCl | inactive
CO[Si](OC)(OC)c1ccccc1 | inactive
CC(C)=CCC[C@H](C)CCO | inactive
C=CC(=O)NC(C)(C)CS(=O)(=O)O | inactive
CC1(C)S[C@@H]2[C@H](NC(=O)COc3ccccc3)C(=O)N2[C@H]1C(=O)O | inactive
O=S(=O)(O)CC(O)CCl (stereo unspecified) | inactive
NNC(=O)c1cccc(C(=O)NN)c1 | inactive
COC=O | inactive
CCCc1ccc(OC)cc1 | inactive
CCCCCCCC(C)=O | inactive
CC(=O)OCc1ccco1 | inactive
CCOc1ccc(N)c([N+](=O)[O-])c1 | inactive
COC(=O)/C=C/C(C)=C\C=C\C(C)=C\C=C\C=C(C)\C=C\C=C(C)\C=C\C(=O)O | inactive
CN1C(=O)N(C)C(O)C1O (stereo unspecified) | inactive
CCN(CC#N)c1cccc(C)c1 | inactive
OCCc1ccncc1 | inactive
Cc1cc(C)c(C)c(C)c1 | inactive
COc1cc(C)ccc1C(C)C | inactive
N#CCc1ccc(Cl)cc1Cl | inactive
O=C(O)c1cc2ccccc2nc1C(=O)O | inactive
[Cl][In]([Cl])[Cl] | inactive
